# LmPK inh = LmPK (Leishmania mexicana) enzyme inhibition. Q27686. Potency, µM (series often up to 57.5 µM), for inactives: at the highest dose activity change, negative = inhibition, most hits filed as inhibitors. 290,000 compounds, 0.37% hits. purified LmPK, Kinase-Glo ATP luminescence, 1 h
# Target sequence (Q27686 whole entry, looked up): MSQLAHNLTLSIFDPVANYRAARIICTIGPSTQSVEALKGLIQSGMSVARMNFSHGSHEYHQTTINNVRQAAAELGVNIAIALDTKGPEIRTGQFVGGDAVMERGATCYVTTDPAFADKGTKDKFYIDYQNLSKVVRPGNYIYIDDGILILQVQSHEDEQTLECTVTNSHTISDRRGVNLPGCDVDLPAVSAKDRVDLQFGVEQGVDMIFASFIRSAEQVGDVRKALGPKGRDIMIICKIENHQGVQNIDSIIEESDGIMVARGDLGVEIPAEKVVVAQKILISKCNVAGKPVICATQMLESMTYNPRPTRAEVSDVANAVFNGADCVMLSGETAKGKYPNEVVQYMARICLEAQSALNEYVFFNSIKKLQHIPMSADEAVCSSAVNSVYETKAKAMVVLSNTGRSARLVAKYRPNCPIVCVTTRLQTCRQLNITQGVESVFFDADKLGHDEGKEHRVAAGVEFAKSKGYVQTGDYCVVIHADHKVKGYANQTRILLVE
#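 ATP generated from ADP (0.1 mM) and PEP (0.5 mM) by 0.1 nM LmPK over 1 h at room temperature (pH 7.2 imidazole buffer) was detected by coupled luciferase luminescence. Values were normalized to uninhibited and no-enzyme wells.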
# Tb PYK inh = T. brucei pyruvate kinase inhibition | Q57TT1 | TbPYK enzyme, Kinase-Glo Plus ATP luminescence, 45 min | AID 624173 | Potency, µM (top dose mostly 76.8 µM), inactives show top-dose activity, negative = inhibition, hits mostly inhibitors | 410,000 compounds, 0.12% hits; note: nearly all actives have a fitted effect of over 50% in size
#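 T. brucei PYK with substrate was exposed to pin-transferred compounds across a concentration series, then started with 130 uM ADP (final). After 45 min at room temperature, Kinase-Glo Plus luminescence was read, normalized and curve-fitted.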
# FBPA Giardia inh = Giardia lamblia aldolase inhibition | A8B2U2 | purified Giardia FBPA | Potency, µM (highest dose often 59.6 µM), inactives show top-dose activity, negative = inhibition, most hits filed as inhibitors | 290,000 compounds, 0.71% hits | AID 2451; note: nearly all actives have a fitted effect of over 55% in size
#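 40 nM FBPA preincubated 10 min at RT with compound (up to 57.5 uM final), then substrate plus GAPDH/TPI/NAD/arsenate coupling and diaphorase/resazurin added. Fluorescence read after 20 min at RT, 525/598 nm.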
# RE007 growth inh = less growth of the S. pombe RE007 Vpr strain; S. pombe RE007 Vpr strain, BacTiter-Glo ATP luminescence, 24 h; Potency, µM (titrated, usually from 92.2 µM), for the others: at the highest dose activity change, negative = less growth, actives largely listed as inhibitors; 360,000 compounds, 0.21% hits; active = well fitted falling curve with a large enough effect; inconclusive = small, poorly fitted or top-dose-only effect; inactive = no such curve, though single readings can be large or run the other way; note: nearly all actives have a fitted effect of over 50% in size
#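 Fission yeast RE007 carrying one integrated HIV-1 vpr copy, seeded at OD 0.01 in PMG+AL medium with 23 nL pinned compound. Grown 24 h at 30 degrees; viability read by BacTiter-Glo luminescence after 5 min.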
# * hit, by the source's call; ? = inconclusive; · = no result shown; [ ] = remark or other dose. Most compounds without a hit are left out; they make up all but 0.95% or so of the library. Unless noted, calls come from the whole dose curve; as a rule, active = well fitted curve in the direction sought with a large enough effect; inconclusive = small, poorly fitted or top-dose-only effect, or another doubt; inactive = no such curve, though single readings can be large; an effect the other way counts as inactive or inconclusive. % is set by controls: 0 for no effect and ±100 for the full control effect; potency is the fitted concentration of half-maximal effect.
SMILES,LmPK inh,Tb PYK inh,FBPA Giardia inh,RE007 growth inh
CCOc1ccccc1N1CSC2=C(C#N)C(c3c(OC)ccc4ccccc34)CC(=O)N2C1 (stereo not given),4.4%,3.55µM*,6.29µM*,-6.0%
O=C1C(=O)C(Cl)=C(Cl)C(Cl)=C1Cl,·,?,·,14.2%
C=CCn1c(-c2cccn(Cc3ccccc3)c2=O)n[nH]c1=S,2.4%,?,?,8.3%
CC(C)c1onc(-c2c(Cl)cccc2Cl)c1COc1ccc(/C=C/c2cccc(C(=O)O)c2)c(Cl)c1,·,-0.4%,12.7%,·
O=C(Nc1cc(Cl)ccc1Cl)c1cc(S(=O)(=O)N2CCc3ccccc3C2)ccc1F,·,0.6%,·,·
COc1ccc(NC(=O)N2CCC3(CC2)CCN(S(=O)(=O)c2ccccc2)CC3)cc1,·,0.0%,-4.9%,·
CC(C)C[C@H](NC(=O)[C@H](CCc1ccccc1)NC(=O)CN1CCOCC1)C(=O)N[C@@H](Cc1ccccc1)C(=O)N[C@@H](CC(C)C)C(=O)[C@@]1(C)CO1,·,-11.5%,·,·
Cc1ccc(-c2nc(-c3ccccn3)no2)cc1,2.82µM*,?,6.1%,15.8µM*
CC1CC2C3CCC4=CC(=O)C=CC4(C)[C@@]3(F)C(O)CC2(C)[C@@]1(O)C(=O)CCl (stereo not given in full),·,-20.3%,·,·
Oc1ccc(-c2cn3ccccc3n2)cc1,22.4µM*,2.1%,-8.6%,-15.3%
c1ccc(-c2noc(-c3ccco3)n2)nc1,15.8µM*,-11.7%,1.5%,-16.1%
Cc1cc(N2C(=O)CC(N3CCC(n4c(=O)[nH]c5ccccc54)CC3)C2=O)no1 (stereo not given),-2.8%,-27.8%,-11.2%,?
CCN(CC)S(=O)(=O)c1cccc(C(=O)N/N=C/c2ccc(O)c(O)c2O)c1,0.0%,?,4.46µM*,2.9%
Cc1ccc(-c2nc(-c3ccccn3)no2)cc1[N+](=O)[O-],14.1µM*,7.5%,2.0%,?
C=CCn1c(-c2cccn(Cc3cccc(Cl)c3)c2=O)n[nH]c1=S,-0.7%,8.91µM*,-14.8%,8.9%
CC(C)c1cc2c(c(O)c1O)[C@@]1(C(=O)O)CCCC(C)(C)[C@@H]1CC2,·,·,9.98µM*,·
CC(=O)OCC1=C(C(=O)O)N2C(=O)C(NC(=O)Cn3nc(C(F)F)c(Cl)c3C)C2SC1 (stereo not given),-2.2%,-0.7%,-8.2%,4.9%
COc1cc(NC(=O)O[C@@H]2C(=O)c3cc(Br)ccc3O[C@H]2c2ccc3c(c2)OCO3)cc(OC)c1OC,·,·,-0.9%,·
O=c1[nH]nc(CNc2ccc(C(F)(F)F)cc2)c2ccccc12,6.5%,-3.7%,-11.1%,7.5%
Cc1ccc2cc3c(N)nn(C(=O)c4cccc(F)c4)c3nc2c1,·,-1.1%,·,·
COc1cc(N(C)C)cc(CN(C)CCc2ccc([N+](=O)[O-])cc2)c1O,·,·,7.92µM*,·
CC(C)(C)c1ccc(-c2n[nH]c(=S)n2C2CCCC2)cc1,10µM*,?,7.9%,-28.0%
Cc1noc(C)c1-c1ccc2ncnc(NCc3ccc(-c4ccccc4)cc3)c2c1,·,·,-1.6%,·
COc1cc(C(C)=O)ccc1OCCCN1CCC(c2noc3cc(F)ccc23)CC1,·,-6.9%,·,·
CCCCCCCCOC(=O)c1ccc(N)cc1,6.8%,-2.4%,0.6%,28.2µM*
SMILES,LmPK inh,Tb PYK inh,FBPA Giardia inh,RE007 growth inh
CCOc1ccc(/C=C2\SC(=S)NC2=O)cc1OC,14.1µM*,-10.1%,8.0%,-23.3%
O=c1c(-c2n[nH]c(=S)n2-c2ccccc2)cccn1Cc1cccc(Cl)c1,-3.8%,12.6µM*,0.5%,10.2%
Cc1scc(-c2n[nH]c(=S)n2C(C)c2ccccc2)c1C (stereo not given),12.6µM*,2.24µM*,0.1%,·
CCc1ccc(/C=C/C(=O)C2C(=O)c3ccccc3C2=O)cc1,-4.0%,-16.3%,0.1%,-25.6%
Cc1ccsc1C(=O)Nc1ccc(C(=O)O)cc1,14.1µM*,-32.2%,6.8%,?
Cc1ccc(-n2sc3ccccc3c2=O)cc1S(=O)(=O)N1CCCCC1,-2.8%,3.98µM*,?,15.8µM*
Cc1ccc(NC(=O)CC2SC3=NCCN3C2=O)cc1 (stereo not given),-0.2%,2.3%,-0.8%,5.01µM*
Cc1cccc(-c2n[nH]c(=S)n2-c2ccccc2)c1[N+](=O)[O-],?,7.08µM*,2.2%,-10.8%
COc1cc(OC)c(N(C)C(=O)CSc2c3c(nc4ccc(Cl)cc24)CCCC3)cc1Cl,·,3.4%,·,·
O=C1C(c2[nH]c3ccc(S(=O)(=O)O)cc3c2O)=Nc2ccc(S(=O)(=O)O)cc21,·,0.0%,17.7µM*,·
O=S(=O)(Oc1ccc(Cl)cc1)c1ccccc1,·,·,-26.7%,·
CO[C@]12C(COC(N)=O)C3=C(C(=O)C(C)=C(N)C3=O)N1CC1NC12 (stereo not given in full),·,3.3%,?,·
CC(C)(C)c1ccc(OCCSc2nc(-c3cccs3)nc3cc(=O)[nH]n23)cc1,·,-4.4%,·,·
Cc1cc(Br)cc(C)c1OCC(=O)Nc1ccc(S(=O)(=O)Nc2ncccn2)cc1,·,-4.6%,·,·
COc1cc(OC)c(C2CC(=O)N3CN(c4ccc(C)cc4)CSC3=C2C#N)cc1OC (stereo not given),8.0%,1.58µM*,?,-6.5%
COc1ncnc2sc(-c3ccccc3)cc12,12.6µM*,?,3.7%,?
CCCCCCCCCCCCCCCC(O)C[N+](C)(C)CCO (stereo not given),·,-13.7%,·,35.5µM*
Oc1ccc([C@H]2CNCc3c2ccc(O)c3O)cc1O,·,3.16µM*,·,·
CC1(C)S[C@@H]2[C@H](NC(=O)C(C(=O)Oc3ccc4c(c3)CCC4)c3ccccc3)C(=O)N2[C@H]1C(=O)O (stereo not given in full),·,0.6%,·,·
CCN(CC)S(=O)(=O)c1ccc2c(c1)N(CC(=O)N1CCN(c3cccc(OC)c3)CC1)C(=O)CO2,·,5.5%,·,·
Oc1ccc2ccccc2c1C=NCc1cn2ccsc2n1,2.8%,-11.0%,1µM*,-18.2%
N/C(=N\OC(=O)c1ccc2c(c1)OCO2)c1cccc(Br)c1,12.6µM*,-29.7%,-7.2%,-23.7%
Cc1nc(N=Nc2ccc(O)cc2)n[nH]1,14.1µM*,-15.7%,-11.4%,?
CN1CSC2=C(C#N)C(c3cccc(OCc4ccccc4)c3)CC(=O)N2C1 (stereo not given),2.2%,?,?,-5.2%
Cc1cc(C)c2c(=O)n(CC(=O)NCCCN3CCN(c4ccccc4F)CC3)sc2n1,-25.5%,?,-13.5%,?
SMILES,LmPK inh,Tb PYK inh,FBPA Giardia inh,RE007 growth inh
Cc1ccc(-c2nc(-c3ccccn3)no2)cc1Cl,14.1µM*,-27.0%,-18.5%,?
CN(C)C(=O)COc1ncnc2sc(-c3ccccc3)cc12,1.1%,0.9%,3.5%,3.8%
N#Cc1c(C#N)c(SSc2c(C#N)c(C#N)c(N)n2-c2ccccc2)n(-c2ccccc2)c1N,·,0.891µM*,·,-8.3%
CCOc1ccc(NC(=O)c2oc3ccccc3c2NC(=O)c2cc3ccccc3o2)cc1,·,-1.8%,·,·
Nc1ncc(Br)cc1N=Cc1ccccc1,-2.8%,-4.9%,1.12µM*,17.9%
CCc1ccc(C2CC(=O)N3CN(c4ccccc4)CSC3=C2C#N)cc1 (stereo not given),-11.4%,4.47µM*,?,0.0%
O=C(c1ccc(Br)o1)N1CCc2ccccc21,14.1µM*,·,0.5%,·
O=C(NCCCN1CCN(c2ccccc2)CC1)c1nnc(Cc2ccc(F)cc2)o1,·,0.5%,·,·
Cc1ccc(CCNc2nc3c(S(=O)(=O)c4ccc(C)cc4)nnn3c3ccsc23)cc1,·,3.6%,·,·
COc1cc(OC)c(NC(=O)c2cn(C)c(=O)c3cc(OC)c(OC)cc23)cc1Cl,·,-2.0%,·,·
CCC(=O)Nc1nc(-c2ccc3c(c2)OCCO3)cs1,-1.4%,-1.6%,-2.6%,0.1%
CCN(CCO)c1ccc(NC(=S)Nc2cccc(S(=O)(=O)N(C)C)c2)cc1,-9.3%,-19.3%,7.92µM*,-8.6%
CC[N+]1(C)CCC(O)(/C=C/c2ccccc2)C(C(=O)/C=C/c2ccccc2)C1 (stereo not given),·,-11.3%,·,8.91µM*

# Source: PubChem BioAssay
